The structures appear in SMILES notation. Results filed as inconclusive are left out. Calls of active or inactive are those of the source. Rule for the calls, unless noted: active = hit-call score of the fitted dose curve at least 0.9, where 1 is the maximum; inactive = score below 0.9.

From PubChem BioAssay (EPA / NIEHS) come the findings set out here.

A short description of test [1]: ATG_RORE_CIS: Attagene CIS-FACTORIAL HepG2 Assay for human RAR-related Orphan Receptor Element (RORE) (AID 2282959). The settings on record: HepG2 Attagene cis-factorial RORE reporter, mRNA; actives raise or lower the signal. In a few lines: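 Measured here: transcript induction of a cis-regulated reporter in HepG2 cells transiently transfected via FuGene 6. After 24 h, RNA was processed by RT-PCR and fluorescent capillary electrophoresis; DMSO defined baseline activity.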

Test [2] can be described thus: ATG_Sox_CIS: Attagene CIS-FACTORIAL HepG2 Assay for human SRY-box transcription factor (SOX) (AID 2282960). The conditions noted are these: HepG2 Attagene cis-factorial SOX reporter, mRNA; actives raise or lower the signal. In a few lines:
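Using transiently transfected HepG2 cells, reporter transcription driven by cis elements was assessed 24 h after dosing. Signal was fluorescence of capillary-separated RT-PCR products, with DMSO defining baseline activity.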

Test [3] addresses Transcription factor Sp1 (Homo sapiens) (UniProt P08047). The test is described as follows: ATG_Sp1_CIS: Attagene CIS-FACTORIAL HepG2 Assay for human Specificity Protein 1 (Sp1) (AID 2282961). The settings on record: HepG2 Sp1 cis-reporter transcription, actives raise or lower the signal. In a few lines:
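After transient transfection of HepG2 cells with cis-promoter reporter units and 24 h chemical treatment, reporter transcripts were quantified by RT-PCR and capillary electrophoresis fluorescence. Gain- and loss-of-signal fitted against DMSO.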

Test [4] in a line: ATG_SREBP_CIS: Attagene CIS-FACTORIAL HepG2 Assay for human Sterol Regulatory Element Binding (SREBP) (AID 2282962). The conditions noted are these: HepG2 Attagene cis-factorial SREBP reporter, mRNA; actives raise or lower the signal. Summed up: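 Twenty-four hours after chemical dosing of transfected HepG2 cultures, reporter RNA was converted to cDNA, amplified, end-labelled with 6-FAM and resolved by capillary electrophoresis. Responses were fitted relative to DMSO.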

For test [5], the target named is Signal transducer and activator of transcription 3 (Homo sapiens) (UniProt P40763). The test is described as follows: ATG_STAT3_CIS: Attagene CIS-FACTORIAL HepG2 Assay for human Signal Transducer and Activator of Transcription 3 (STAT3) (AID 2282963). The settings on record: HepG2, Attagene cis-factorial STAT3 reporter transcription; actives raise or lower the signal. Summed up: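 Endogenous STAT3-responsive cis-element activity was read in transiently transfected HepG2 cells after 24 h treatment. Reporter transcripts were quantified via RT-PCR and capillary electrophoresis, with DMSO as negative control and bidirectional curve fitting.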
Signal transducer and activator of transcription 3 (Homo sapiens), sequence (P40763 whole entry, looked up): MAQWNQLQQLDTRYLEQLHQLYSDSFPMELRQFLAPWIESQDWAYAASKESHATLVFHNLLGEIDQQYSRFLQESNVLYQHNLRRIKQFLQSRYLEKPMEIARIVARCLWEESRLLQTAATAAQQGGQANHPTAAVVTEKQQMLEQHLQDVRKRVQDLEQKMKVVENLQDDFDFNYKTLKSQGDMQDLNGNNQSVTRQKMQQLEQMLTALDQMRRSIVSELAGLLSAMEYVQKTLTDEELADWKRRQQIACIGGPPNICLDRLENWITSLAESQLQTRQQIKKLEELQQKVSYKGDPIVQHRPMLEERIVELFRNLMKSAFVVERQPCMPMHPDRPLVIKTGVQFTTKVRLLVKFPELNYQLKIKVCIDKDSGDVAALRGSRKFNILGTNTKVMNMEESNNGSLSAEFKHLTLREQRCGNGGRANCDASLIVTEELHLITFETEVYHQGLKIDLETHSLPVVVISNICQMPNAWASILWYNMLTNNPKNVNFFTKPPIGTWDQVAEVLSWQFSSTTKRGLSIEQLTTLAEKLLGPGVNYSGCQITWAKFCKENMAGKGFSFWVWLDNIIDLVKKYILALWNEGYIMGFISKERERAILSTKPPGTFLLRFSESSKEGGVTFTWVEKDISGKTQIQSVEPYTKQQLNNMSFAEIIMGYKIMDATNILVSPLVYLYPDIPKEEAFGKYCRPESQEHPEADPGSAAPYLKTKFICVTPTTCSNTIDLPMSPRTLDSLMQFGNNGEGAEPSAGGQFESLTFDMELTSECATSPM

A short description of test [6]: ATG_TA_CIS: Attagene CIS-FACTORIAL HepG2 Assay for human TA Basal Promoter (AID 2282964). The settings on record: HepG2 Attagene CIS-factorial TA basal promoter reporter; actives raise or lower the signal. In a few lines:
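Multiplexed mRNA reporter assay, HepG2, 24 h. Reporter cDNA amplified, 6-FAM primer-extended, HpaI-cut, CE-sized; DMSO = negative control and baseline.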

The nature of test [7]: ATG_TCF_b_cat_CIS: Attagene CIS-FACTORIAL HepG2 Assay for human T-Cell-Factor with beta-catenin (TCF/b-cat) (AID 2282965). The settings on record: HepG2 TCF/beta-catenin cis-reporter transcription, actives raise or lower the signal. Summed up:
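Endogenous TCF/LEF activity read as reporter transcript level via RT-PCR and capillary electrophoresis fluorescence in transfected HepG2, 24 h exposure; gain or loss of signal fitted against DMSO controls.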

A short description of test [8]: ATG_TAL_CIS: Attagene CIS-FACTORIAL HepG2 Assay for human TAL Basal Promoter (AID 2282966).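 Note: background control endpoint measuring basal TAL promoter reporter mRNA not a specific factor.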 The settings on record: HepG2 Attagene cis-factorial TAL promoter reporter; actives raise or lower the signal. In a few lines: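 HepG2 cells transiently transfected with multiplexed cis-promoter reporter units, dosed 24 h. Reporter mRNA quantified by RT-PCR, 6-FAM labelling, HpaI digestion and capillary electrophoresis; TAL basal promoter serves as background control, fitted bidirectionally versus DMSO.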

Test [9] is described as follows: ATG_TGFb_CIS: Attagene CIS-FACTORIAL HepG2 Assay for human Transforming Growth Factor (TGF) (AID 2282967). The settings on record: HepG2 Attagene CIS TGFb reporter, mRNA transcription; actives raise or lower the signal. In a few lines:
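Transcript-level reporter readout: HepG2 transfectants, 24 h exposure, RNA to cDNA, reporter-specific PCR, fluorescent primer extension, capillary sizing against ROX standards. Gain- or loss-of-signal relative to DMSO.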

Test [10] in a line: ATG_VDRE_CIS: Attagene CIS-FACTORIAL HepG2 Assay for human Vitamin D Receptor Element (VDRE) (AID 2282968). The settings on record: HepG2 VDRE cis-reporter transcription, actives raise or lower the signal. In a few lines: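 Reporter mRNA induction, quantified by capillary electrophoresis of fluorescently labelled RT-PCR products, was read 24 h after dosing HepG2 cells carrying transiently transfected cis-regulated reporter units; gain or loss relative to DMSO.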

The target in test [11] is Nuclear receptor subfamily 1 group I member 3 (Homo sapiens) (UniProt Q14994). Kind of test: ATG_CAR_TRANS: Attagene TRANS-FACTORIAL HepG2 Assay for human Constitutive Androstane Receptor (CAR) (AID 2282969; active = hit-call score of the fitted dose curve at least 0.9, where 1 is the maximum;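 note: activators raise reporter mRNA above DMSO so AC50 marks induction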). The conditions noted are these: HepG2 Attagene TRANS-FACTORIAL CAR reporter. In a few lines:
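Readout is reporter mRNA induction, quantified by fluorescent primer extension and capillary electrophoresis after RT-PCR. Cells were HepG2 transiently carrying chimeric NR-Gal4 constructs with GAL4-UAS reporters, treated for 24 h; activity scored upward from DMSO.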

The target of test [12] is Steroid hormone receptor ERR1 (Homo sapiens) (UniProt P11474). The test is described as follows: ATG_ERRa_TRANS: Attagene TRANS-FACTORIAL HepG2 Assay for human Estrogen-Related Receptor alpha (ERRa) (AID 2282971; active = hit-call score of the fitted dose curve at least 0.9, where 1 is the maximum). The conditions noted are these: HepG2 Attagene TRANS reporter, ERRa transactivation. In a few lines: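 HepG2 cells transiently transfected with GAL4-UAS reporter units and chimeric NR-Gal4 constructs; after 24 hour compound incubation, reporter mRNA quantified by RT-PCR, fluorescent labelling and capillary electrophoresis, gain of signal versus DMSO.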
Steroid hormone receptor ERR1 (Homo sapiens), sequence (P11474 whole entry, looked up, the tested form may be a part): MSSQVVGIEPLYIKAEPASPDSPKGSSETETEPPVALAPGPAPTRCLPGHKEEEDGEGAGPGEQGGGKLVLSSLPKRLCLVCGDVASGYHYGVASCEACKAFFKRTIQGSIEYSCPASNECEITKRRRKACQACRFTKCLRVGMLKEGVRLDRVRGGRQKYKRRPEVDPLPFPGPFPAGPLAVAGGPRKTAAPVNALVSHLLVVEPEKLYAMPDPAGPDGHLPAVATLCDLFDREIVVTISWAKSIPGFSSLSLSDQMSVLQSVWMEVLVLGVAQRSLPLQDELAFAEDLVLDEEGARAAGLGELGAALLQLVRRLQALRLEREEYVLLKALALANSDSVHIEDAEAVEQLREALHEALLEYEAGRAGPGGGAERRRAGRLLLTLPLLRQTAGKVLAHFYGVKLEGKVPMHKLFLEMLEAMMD

Test [13] addresses X-box-binding protein 1 (Homo sapiens) (UniProt P17861). Kind of test: ATG_Xbp1_CIS: Attagene CIS-FACTORIAL HepG2 Assay for human X-box Binding Protein 1 (XBP1) (AID 2282972). The conditions noted are these: HepG2 XBP1 cis-element reporter, Attagene multiplex; actives raise or lower the signal. Summed up:
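After a 24-hour chemical exposure of HepG2 cells carrying cis-regulated reporters, reporter mRNA levels are assessed. Quantification uses RT-PCR, 6-FAM labelling and capillary electrophoresis. Gain- or loss-of-signal is fitted against DMSO.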

The nature of test [14]: ATG_GAL4_TRANS: Attagene TRANS-FACTORIAL HepG2 Assay for GAL4 (Internal Marker) (AID 2282976; active = hit-call score of the fitted dose curve at least 0.9, where 1 is the maximum). The settings on record: HepG2 Attagene TRANS GAL4 internal marker reporter. Summed up:
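Background-control readout: GAL4-UAS reporter transcript in transiently transfected HepG2 cells after 24 h compound exposure. Measured by RT-PCR, 6-FAM primer extension, HpaI digest and capillary electrophoresis; gain-of-signal fit versus DMSO.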

Test [15] concerns the target Bile acid receptor (Homo sapiens) (UniProt Q96RI1). The test is described as follows: ATG_FXR_TRANS: Attagene TRANS-FACTORIAL HepG2 Assay for Farnesoid X Receptor (FXR) (AID 2282979; active = hit-call score of the fitted dose curve at least 0.9, where 1 is the maximum;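 note: hits raise reporter mRNA above DMSO so AC50 marks FXR activation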). The conditions noted are these: HepG2 Attagene TRANS FXR-GAL4 reporter transcription. In a few lines:
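HepG2 cells were transiently transfected with GAL4-UAS reporters driven by chimeric NR-Gal4 proteins and dosed for 24 h. Reporter mRNA was quantified by RT-PCR, fluorescent labelling, HpaI digestion and capillary electrophoresis, with gain of signal scored versus DMSO.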

The target of test [16] is Glucocorticoid receptor (Homo sapiens) (UniProt P04150). Kind of test: ATG_GR_TRANS: Attagene TRANS-FACTORIAL HepG2 Assay for human Glucocorticoid Receptor (GR) (AID 2282978; active = hit-call score of the fitted dose curve at least 0.9, where 1 is the maximum;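 note: activators score as hits since higher reporter transcript over DMSO is fitted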). The settings on record: HepG2 Attagene TRANS GR reporter, mRNA transcription. Summed up: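 HepG2 transient transfection, multiple reporter units, GAL4-UAS under NR-GAL4 chimera control. 24 h treatment. Reporter mRNA by RT-PCR/CE fluorescence, DMSO as negative control.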
Glucocorticoid receptor (Homo sapiens), sequence (P04150 whole entry, looked up, the tested form may be a part): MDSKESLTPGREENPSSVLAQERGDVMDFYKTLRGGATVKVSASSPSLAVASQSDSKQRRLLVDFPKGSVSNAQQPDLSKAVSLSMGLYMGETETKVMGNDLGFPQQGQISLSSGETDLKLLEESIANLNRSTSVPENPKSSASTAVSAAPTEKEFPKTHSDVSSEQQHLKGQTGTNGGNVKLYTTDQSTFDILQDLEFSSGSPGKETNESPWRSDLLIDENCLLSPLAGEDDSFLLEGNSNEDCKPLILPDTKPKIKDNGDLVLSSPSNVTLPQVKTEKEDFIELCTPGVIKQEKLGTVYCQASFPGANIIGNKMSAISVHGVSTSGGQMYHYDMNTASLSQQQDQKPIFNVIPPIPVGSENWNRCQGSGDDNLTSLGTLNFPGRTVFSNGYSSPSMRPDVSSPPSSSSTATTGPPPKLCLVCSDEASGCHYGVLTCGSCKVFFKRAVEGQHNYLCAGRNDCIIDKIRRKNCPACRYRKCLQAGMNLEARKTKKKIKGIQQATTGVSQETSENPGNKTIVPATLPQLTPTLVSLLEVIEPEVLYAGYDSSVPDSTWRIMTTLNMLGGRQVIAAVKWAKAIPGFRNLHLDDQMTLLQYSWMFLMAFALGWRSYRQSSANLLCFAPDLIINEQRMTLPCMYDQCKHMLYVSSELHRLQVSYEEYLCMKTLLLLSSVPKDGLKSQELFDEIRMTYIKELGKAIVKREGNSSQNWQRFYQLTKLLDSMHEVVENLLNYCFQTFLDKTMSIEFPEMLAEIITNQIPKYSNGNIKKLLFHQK

Test [17] has as its target Estrogen receptor (Homo sapiens) (UniProt P03372). The test is described as follows: ATG_ERa_TRANS: Attagene TRANS-FACTORIAL HepG2 Assay for human Estrogen Receptor alpha (ERa) (AID 2282970; active = hit-call score of the fitted dose curve at least 0.9, where 1 is the maximum). The settings on record: HepG2 Attagene TRANS ERa GAL4 reporter, mRNA. In a few lines: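 HepG2 cells transiently transfected with multiplexed GAL4-UAS reporter units read out chimeric NR-Gal4 activity. After 24 h compound exposure, reporter mRNA was quantified by RT-PCR, 6-FAM labeling, HpaI digestion and capillary electrophoresis, relative to DMSO.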

The target in test [18] is Estrogen-related receptor gamma (Homo sapiens) (UniProt P62508). The test is described as follows: ATG_ERRg_TRANS: Attagene TRANS-FACTORIAL HepG2 Assay for human Estrogen-Related Receptor gamma (ERRg) (AID 2282977; active = hit-call score of the fitted dose curve at least 0.9, where 1 is the maximum;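 note: hits increase reporter signal over DMSO so potencies reflect activators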). The conditions noted are these: HepG2 Attagene TRANS reporter, ERRg transactivation. In a few lines:
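HepG2 cells transiently transfected with multiplexed GAL4-UAS reporter units driven by chimeric NR-Gal4 proteins; 24 h exposure. Reporter mRNA quantified by RT-PCR, fluorescent labelling, HpaI digestion and capillary electrophoresis; gain of signal vs DMSO.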

Test [19] is described as follows: ATG_M_19_TRANS: Attagene TRANS-FACTORIAL HepG2 Assay for M19 Transcription Factor (Internal Marker) (AID 2282974; active = hit-call score of the fitted dose curve at least 0.9, where 1 is the maximum). The settings on record: HepG2 Attagene TRANS-FACTORIAL M19 internal marker reporter. In a few lines: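 Gain-of-signal in reporter mRNA, relative to DMSO, was scored from capillary electrophoresis fluorescence. HepG2 cells carried transiently transfected multiple reporter transcription units and were incubated with test chemicals for 24 h.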

Nuclear receptor subfamily 1 group I member 3 (Homo sapiens), sequence (Q14994 whole entry, looked up, the tested form may be a part): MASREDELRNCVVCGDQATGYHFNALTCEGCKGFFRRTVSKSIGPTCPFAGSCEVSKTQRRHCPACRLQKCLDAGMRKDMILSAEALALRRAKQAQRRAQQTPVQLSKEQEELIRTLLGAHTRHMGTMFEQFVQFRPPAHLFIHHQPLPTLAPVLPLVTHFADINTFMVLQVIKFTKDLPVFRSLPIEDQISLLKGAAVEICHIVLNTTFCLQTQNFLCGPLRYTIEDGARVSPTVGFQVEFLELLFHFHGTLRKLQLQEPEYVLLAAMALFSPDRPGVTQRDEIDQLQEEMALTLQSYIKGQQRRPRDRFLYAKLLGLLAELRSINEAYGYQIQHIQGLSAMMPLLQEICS
Estrogen receptor (Homo sapiens), sequence (P03372 whole entry, looked up, the tested form may be a part): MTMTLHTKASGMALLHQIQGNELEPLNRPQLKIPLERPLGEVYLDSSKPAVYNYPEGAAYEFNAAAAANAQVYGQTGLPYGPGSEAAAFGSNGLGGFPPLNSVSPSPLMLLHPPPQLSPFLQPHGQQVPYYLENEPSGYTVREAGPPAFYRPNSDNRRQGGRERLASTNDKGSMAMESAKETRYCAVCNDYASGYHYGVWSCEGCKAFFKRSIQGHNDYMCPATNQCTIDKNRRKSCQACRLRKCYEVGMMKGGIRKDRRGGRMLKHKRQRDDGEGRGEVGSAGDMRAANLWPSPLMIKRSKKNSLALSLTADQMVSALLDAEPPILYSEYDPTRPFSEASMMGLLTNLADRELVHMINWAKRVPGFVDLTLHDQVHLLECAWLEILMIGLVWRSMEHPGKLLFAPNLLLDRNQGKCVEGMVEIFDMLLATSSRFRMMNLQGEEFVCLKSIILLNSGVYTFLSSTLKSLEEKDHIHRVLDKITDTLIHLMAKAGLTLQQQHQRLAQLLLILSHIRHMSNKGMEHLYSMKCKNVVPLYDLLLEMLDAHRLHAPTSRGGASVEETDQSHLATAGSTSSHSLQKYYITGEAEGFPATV
Transcription factor Sp1 (Homo sapiens), sequence (P08047 whole entry, looked up): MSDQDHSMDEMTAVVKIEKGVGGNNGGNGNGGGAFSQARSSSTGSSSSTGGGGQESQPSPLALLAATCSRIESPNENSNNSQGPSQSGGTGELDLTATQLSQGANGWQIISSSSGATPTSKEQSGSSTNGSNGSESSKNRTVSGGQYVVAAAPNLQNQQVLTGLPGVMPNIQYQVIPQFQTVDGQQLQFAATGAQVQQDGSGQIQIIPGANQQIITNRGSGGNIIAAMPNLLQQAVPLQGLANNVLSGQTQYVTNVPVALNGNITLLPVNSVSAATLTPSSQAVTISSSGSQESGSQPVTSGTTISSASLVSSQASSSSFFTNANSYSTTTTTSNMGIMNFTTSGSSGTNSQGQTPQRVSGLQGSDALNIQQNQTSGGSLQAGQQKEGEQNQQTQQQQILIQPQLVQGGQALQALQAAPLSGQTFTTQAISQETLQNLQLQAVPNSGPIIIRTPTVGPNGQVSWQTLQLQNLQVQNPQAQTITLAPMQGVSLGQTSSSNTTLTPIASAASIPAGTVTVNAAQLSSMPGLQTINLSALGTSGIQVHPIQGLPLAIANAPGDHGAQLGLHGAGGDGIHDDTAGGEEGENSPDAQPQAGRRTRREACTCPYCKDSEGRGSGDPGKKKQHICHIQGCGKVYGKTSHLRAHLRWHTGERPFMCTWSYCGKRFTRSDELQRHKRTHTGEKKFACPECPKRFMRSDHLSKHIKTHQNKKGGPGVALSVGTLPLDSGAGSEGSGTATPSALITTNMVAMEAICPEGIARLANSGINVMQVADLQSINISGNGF
X-box-binding protein 1 (Homo sapiens), sequence (P17861 whole entry, looked up): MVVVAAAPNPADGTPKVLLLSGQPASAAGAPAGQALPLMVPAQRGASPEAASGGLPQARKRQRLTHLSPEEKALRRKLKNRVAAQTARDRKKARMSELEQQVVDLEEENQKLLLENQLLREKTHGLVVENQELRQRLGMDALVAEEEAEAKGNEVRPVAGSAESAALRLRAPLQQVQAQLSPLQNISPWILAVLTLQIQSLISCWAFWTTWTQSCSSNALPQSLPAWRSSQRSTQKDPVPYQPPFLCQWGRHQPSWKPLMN
Estrogen-related receptor gamma (Homo sapiens), sequence (P62508 whole entry, looked up, the tested form may be a part): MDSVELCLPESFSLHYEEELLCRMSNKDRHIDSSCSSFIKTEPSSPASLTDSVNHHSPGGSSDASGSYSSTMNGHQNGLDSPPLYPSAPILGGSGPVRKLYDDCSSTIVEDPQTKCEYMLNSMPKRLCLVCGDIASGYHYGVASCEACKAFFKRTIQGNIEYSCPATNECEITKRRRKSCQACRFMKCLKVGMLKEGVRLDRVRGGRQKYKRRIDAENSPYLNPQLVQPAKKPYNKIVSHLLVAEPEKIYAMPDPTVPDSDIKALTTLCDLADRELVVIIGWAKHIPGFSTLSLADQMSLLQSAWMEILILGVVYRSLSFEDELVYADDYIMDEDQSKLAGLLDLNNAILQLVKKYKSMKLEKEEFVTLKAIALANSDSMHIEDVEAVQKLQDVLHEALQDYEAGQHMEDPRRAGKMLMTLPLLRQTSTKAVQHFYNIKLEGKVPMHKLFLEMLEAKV
Bile acid receptor (Homo sapiens), sequence (Q96RI1 whole entry, looked up, the tested form may be a part): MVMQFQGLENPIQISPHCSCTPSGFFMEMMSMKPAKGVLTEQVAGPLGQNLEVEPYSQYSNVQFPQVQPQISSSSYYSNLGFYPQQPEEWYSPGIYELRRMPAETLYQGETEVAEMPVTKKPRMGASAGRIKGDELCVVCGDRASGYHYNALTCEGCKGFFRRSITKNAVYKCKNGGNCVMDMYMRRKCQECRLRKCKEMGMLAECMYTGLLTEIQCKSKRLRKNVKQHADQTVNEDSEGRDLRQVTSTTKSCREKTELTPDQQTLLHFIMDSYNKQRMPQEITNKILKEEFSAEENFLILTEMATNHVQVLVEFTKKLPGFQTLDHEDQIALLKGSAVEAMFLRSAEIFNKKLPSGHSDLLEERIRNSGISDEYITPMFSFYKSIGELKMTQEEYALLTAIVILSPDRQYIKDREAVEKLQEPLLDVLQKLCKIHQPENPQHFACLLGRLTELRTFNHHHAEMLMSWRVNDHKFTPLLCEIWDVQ

For the molecule `O=C(O)C1(c2ccc3c(c2)OC[C@H](Cc2ccc(-c4ccccc4)cc2)[C@H]3O)CCCC1`, the molecule was classed as inactive in test [1], in [2], in [3], in test [5], in test [6] and in test [7]. The result in test [8], in test [9], in test [10], in test [11], in [12] and in test [13] was inactive. Further, the result in test [14] and in test [15] was inactive. Besides, the half-maximal activity concentration (AC50) (usually the concentration at which the activity in the assay is half-maximal) in test [4] is 5.92 µM (active).

As for `CCOc1cc(C=O)ccc1O`, the molecule was classed as inactive in test [1], in test [2], in test [3], in [4], in test [5] and in test [6]. The outcome in [7], in [8], in test [9], in [10], in test [11] and in test [13] was inactive. Also, the call in test [14] and in test [16] was inactive.

Turning to `O=c1[nH]c2ccccc2n1C1CCN(CCCC(c2ccc(F)cc2)c2ccc(F)cc2)CC1`, the outcome in test [1], in test [2], in [3], in test [5], in test [6] and in [7] was inactive. Moreover, the result in test [8], in test [9], in test [10], in [17], in test [12] and in test [13] was inactive. The molecule was classed as inactive in test [14], in test [18], in test [16] and in test [15]. Further, the half-maximal activity concentration (AC50) in test [4] is 3.71 µM (active).

In the case of `O=S(=O)(Oc1ccc(Cl)cc1)c1ccc(Cl)cc1`, the molecule was called inactive in test [1], in [2], in test [3], in test [4], in [5] and in test [6]. For the same molecule, the call in [7], in test [8], in test [11], in [13], in test [19] and in test [18] was inactive. In addition, the outcome in [16] was inactive. Besides, the figures for the concentration at half-maximal activity (AC50) in [9] and in [10] were 63.8 µM (active) and 10.4 µM (active), respectively.

`c1ccc2sc(SNC3CCCCC3)nc2c1`: the result in [1], in [2], in [5], in [6], in test [7] and in test [8] was inactive. In addition, the molecule was classed as inactive in test [10], in [11], in test [17], in test [13], in test [19] and in [16]. Further, the half-maximal activity concentration (AC50) in test [3] is 184 µM (active); in test [4], 148 µM (active); in [9], 34.4 µM (active).

Take `CC(C)(C)c1ccccc1O`: the AC50 in [1] is 160 µM (active); in [2], 100 µM (active); in test [4], 163 µM (active); in [10], 129 µM (active); in [13], 165 µM (active). In addition, the result in test [3], in [5], in test [6], in test [7], in [8] and in [9] was inactive. Moreover, the result in [11] and in [16] was inactive.

For the molecule `C#CCOC(=O)/C=C(C)/C=C/CC(C)CCCC(C)C` (configuration not stated), the molecule was classed as inactive in [1], in test [2], in test [3], in [4], in [5] and in [6]. For the same molecule, the call in test [7], in test [8], in test [9], in test [10], in [11] and in test [17] was inactive. Also, the outcome in test [13], in test [14], in test [16] and in test [15] was inactive.

On to `OC(Cc1ccccc1Cl)(Cn1cncn1)C1(Cl)CC1` (configuration not stated), for which the molecule was called inactive in test [1], in test [2], in test [3], in test [4], in test [5] and in [6]. The result in test [7], in [8], in [9], in test [11], in test [12] and in test [13] was inactive. Besides, the molecule was called inactive in test [19], in test [18], in test [16] and in test [15]. Also, the AC50 in test [10] is 26 µM (active).
